{"source": "PubChem BioAssay (NCATS)", "note": "Inconclusive results are not listed. A number with no mark means an inactive call. The source made the active and inactive calls. Calls come from the whole dose curve; as a rule, active = well fitted cell-killing curve with a large enough effect; inconclusive = small, poorly fitted or top-dose-only effect, or effect the other way; inactive = no such curve, though single readings can be large or run the other way. Potency is the fitted concentration of half-maximal effect.", "data": [{"experiment": "Quantitative High-Throughput drug screen in 47 multiple myeloma cell lines against the NCATS MIPE library collection: KMS12BM_JCRB cell viability assay (AID 1918971); note: nearly all actives have a fitted effect of over 35% in size", "conditions": "KMS12BM myeloma viability, CellTiter-Glo ATP, 48 h; series mostly up to 45.8 µM; viability, % of DMSO: at the top concentration", "description": "PI: Beverly A. Mock Ph.D.\nLaboratory of Cancer Biology and Genetics,\nCenter for Cancer Research, National Cancer Institute,\nNational Institute of Health, Bethesda, Maryland\nDrug resistance and disease progression are common in multiple myeloma (MM) patients, underscoring the need for new therapeutic combinations. […] We hypothesized that effective combinations would reduce MYC expression and enhance p16 activity. […] These preclinical data identify potentially useful drug combinations for evaluation in drug-resistant MM and reveal potential mechanisms of combined drug sensitivity.\nDescribed herein is the primary MIPE qHTS used to cherrypick compounds. Validated compounds were then further tested for potential synergistic activiy.\n[1] Peat TJ, Gaikwad SM, Dubois W, Gyabaah-Kessie N, Zhang S, Gorjifard S, Phyo Z, Andres M, Hughitt VK, Simpson RM, Miller MA, Girvin AT, Taylor A, Williams D, D'Antonio N, Zhang Y, Rajagopalan A, Flietner E, Wilson K, Zhang X, Shinn P, Klumpp-Thomas C, McKnight C, Itkin Z, Chen L, Kazandijian D, Zhang J, Michalowski AM, Simmons JK, Keats J, Thomas CJ, Mock BA. Drug combinations identified by high-throughput screening promote cell cycle transition and upregulate Smad pathways in myeloma. Cancer Lett. 2023 Aug 1;568:216284. doi: 10.1016/j.canlet.2023.216284. Epub 2023 Jun 24. PMID: 37356470; PMCID: PMC10408729.\nSEQUENCE No. (e.g., 1, 2, 3, etc.); […] (e.g., Cells, Incubation, Reagent, etc.); VALUE and DESCRIPTION.\n1; Cells; 5 uL; white, solid bottom 1536-well Greiner assay plate.\n2; Compounds; 23 nL; Kalypsis pin tool (Wako USA) equipped with a 1536-well pin head to transfer to the assay plates.\n3; Incubation; 48 hours; 37C incubation.\n4; Reagent;5uL; CellTiter Glo (Promega).\n5; Detector; 425V; Luminescence; Viewlux PerkinElmer.\nNOTES (numbers refer to Sequence numbers above)\n1. The cell-based screening methods employed in this study were like those previously published. Briefly, the corresponding myeloma cell lines were screened in 1,536-well plates with 500 cells, 5-uL per well for inhibition of cell viability (assessed by measuring ATP levels with CellTiterGlo).\n2. NCATS MIPE 4.0 library of approved and investigational drugs were added using the Kalypsis pin tool. Wells treated with DMSO only for 100% viability and media only wells for 0% viability were used as controls.\n3. The assay plates were covered and incubated for 48 hours in a 37C, 5% CO2 incubator with controlled humidity.\n4. After 48 hours, CellTilter-GloTM luminescent substrate mix (Promega) reagent was added to the assay plate and plates we incubated for 5 min at room temperature.\n5. Signal was measured as median relative luminescence units on a ViewLux (PerkinElmer) multiplate reader.\n[1] Heske CM, Davis MI, Baumgart JT, Wilson K, Gormally MV, Chen L, Zhang X, Ceribelli M, Duveau DY, Guha R, Ferrer M, Arnaldez FI, Ji J, Tran HL, Zhang Y, Mendoza A, Helman LJ, Thomas CJ. Matrix Screen Identifies Synergistic Combination of PARP Inhibitors and Nicotinamide Phosphoribosyltransferase (NAMPT) Inhibitors in Ewing Sarcoma. Clin Cancer Res. 2017 Dec 1;23(23):7301-7311. doi: 10.1158/1078-0432.CCR-17-1121. Epub 2017 Sep 12. PMID: 28899971; PMCID: PMC6636827.", "values": [{"smiles": "c1nc2nc(Nc3ccc(N4CCOCC4)cc3)nc(NC3CCCCC3)c2[nH]1", "Potency": "20900 nM (active)"}, {"smiles": "CC(NCc1ccc2c(c1)nc(NC(=O)c1ccc(-c3cn[nH]c3)s1)n2CC(C)(C)O)C(C)(C)C", "note": "(stereo not given)", "Potency": "1050 nM (active)"}, {"smiles": "CC(C)[C@H](C(=O)Nc1ccc(C(=O)NO)cc1)c1ccccc1", "Potency": "526 nM (active)"}, {"smiles": "Nc1ccn([C@@H]2CS[C@H](CO)O2)c(=O)n1", "viability, % of DMSO": "120% [at 92.2 µM]"}, {"smiles": "Nc1ccc(C(=O)c2cc3c(ccc4ccccc43)[nH]2)cc1", "Potency": "2640 nM (active)"}, {"smiles": "CN1c2cc(O)c(N=NC(N)=O)cc2CC1S(=O)(=O)O", "note": "(stereo not given)", "viability, % of DMSO": "120%"}, {"smiles": "Cc1ccc(C(N)=O)cc1Nc1nccc(-c2cn(C(C)C)c3cnccc23)n1", "Potency": "16600 nM (active)"}, {"smiles": "CN1CCC(CNc2ccc3ncc(-c4cccc(OC(F)(F)F)c4)n3n2)CC1", "Potency": "20900 nM (active)"}, {"smiles": "CNC(=O)c1nn(C)c2c1C(C)(C)Cc1cnc(Nc3ccc(N4CCN(C)CC4)cc3)nc1-2", "Potency": "1660 nM (active)"}, {"smiles": "Cn1cc(-c2ccncc2)c(-c2ccc(OCc3ccc4ccccc4n3)cc2)n1", "Potency": "18700 nM (active)"}, {"smiles": "CCCCc1nc2cc(C=CC(=O)NO)ccc2n1CCN(CC)CC", "Potency": "59 nM (active)"}, {"smiles": "O=C(C=Cc1cccnc1)NCCCCC1CCN(C(=O)c2ccccc2)CC1", "Potency": "20.9 nM (active)"}, {"smiles": "COC(=O)C[C@](O)(CCCC(C)(C)O)C(=O)O[C@@H]1C(OC)=C[C@]23CCCN2CCc2cc4c(cc2[C@H]13)OCO4", "viability, % of DMSO": "137%"}, {"smiles": "CCCCCCCCCC(=O)N[C@@H](Cc1c[nH]c2ccccc12)C(=O)N[C@H](CC(N)=O)C(=O)N[C@@H](CC(=O)O)C(=O)N[C@@H]1C(=O)NCC(=O)N[C@@H](CCCN)C(=O)N[C@@H](CC(=O)O)C(=O)N[C@H](C)C(=O)N[C@@H](CC(=O)O)C(=O)NCC(=O)N[C@H](CO)C(=O)N[C@@H]([C@@H](C)CC(=O)O)C(=O)N[C@@H](CC(=O)c2ccccc2N)C(=O)O[C@@H]1C", "viability, % of DMSO": "147%"}, {"smiles": "Cc1nc(N)ncc1-c1nc(N2CCOCC2)c2sc(C(C)(C)O)cc2n1", "Potency": "8330 nM (active)"}, {"smiles": "C[C@]12CC[C@H](O)CC1=CCC1C2CC[C@]2(C)C(n3cnc4ccccc43)=CCC12", "note": "(stereo not given in full)", "Potency": "18700 nM (active)"}, {"smiles": "CCCNC(=O)Nc1ccc(Oc2ncnc3cc(OC)c(OC)cc23)cc1Cl", "Potency": "18700 nM (active)"}, {"smiles": "Cc1c(CN2CCN(S(C)(=O)=O)CC2)sc2c(N3CCOCC3)nc(-c3cnc(N)nc3)nc12", "Potency": "13.2 nM (active)"}, {"smiles": "COc1ccc(CC2c3cc(OC)c(OC)cc3CC[N+]2(C)CCC(=O)OCCCCCOC(=O)CC[N+]2(C)CCc3cc(OC)c(OC)cc3C2Cc2ccc(OC)c(OC)c2)cc1OC", "note": "(stereo not given)", "viability, % of DMSO": "113% [at 5.15 µM]"}, {"smiles": "CC=CC1=C(C(=O)O)N2C(=O)[C@H](NC(=O)[C@H](N)c3ccc(O)cc3)[C@@H]2SC1", "viability, % of DMSO": "148%"}, {"smiles": "O=C(O)c1ccc2c(c1)nc(Nc1cccc(Cl)c1)c1ccncc12", "Potency": "10500 nM (active)"}, {"smiles": "Cn1c2cc(S(C)=O)sc2c2cnn(Cc3cccc(N)c3)c(=O)c21", "note": "(stereo not given)", "viability, % of DMSO": "107%"}, {"smiles": "Nc1ccccc1NC(=O)c1ccc(CNc2nccc(-c3cccnc3)n2)cc1", "Potency": "1320 nM (active)"}, {"smiles": "Nc1cc(C(F)(F)F)c(-c2cc(N3CCOCC3)nc(N3CCOCC3)n2)cn1", "Potency": "1050 nM (active)"}, {"smiles": "Nc1nc(-c2nn(Cc3ccccc3F)c3ncccc23)nc(N)c1N1CCOCC1", "viability, % of DMSO": "112%"}, {"smiles": "CC1(O)CC(c2nc(-c3ccc4ccc(-c5ccccc5)nc4c3)c3c(N)nccn23)C1", "note": "(stereo not given)", "Potency": "16600 nM (active)"}, {"smiles": "COc1cc(C(=O)N2CCC(N3CCN(C)CC3)CC2)ccc1Nc1ncc2c(n1)N(C)c1ccccc1C(=O)N2C", "Potency": "1870 nM (active)"}, {"smiles": "Fc1cc(-c2cccc3ncc(-c4cnn(C5CCNCC5)c4)nc23)cc(F)c1CN1CCOCC1", "Potency": "18700 nM (active)"}, {"smiles": "CN1CCN(c2cc(C(=O)Nc3ccc4c(c3)-c3c(c(C(N)=O)nn3-c3ccc(F)cc3)CC4)c(Cl)cn2)CC1", "Potency": "23500 nM (active)"}, {"smiles": "COc1cccc(-c2ccc(NC(=O)C3=C(C(=O)O)CCC3)c(F)c2)c1", "Potency": "20900 nM (active)"}, {"smiles": "CC(C)CC(=O)Nc1n[nH]c2c1CN(C(=O)C1CCN(C)CC1)C2(C)C", "Potency": "1660 nM (active)"}, {"smiles": "CN1CCN(Cc2ccc(NC(=O)Nc3ccc(Oc4cc(NC(=O)C5CC5)ncn4)cc3)cc2C(F)(F)F)CC1", "Potency": "469 nM (active)"}, {"smiles": "O=c1c2ccccc2nc2n1CCc1c-2[nH]c2ccccc12", "viability, % of DMSO": "133%"}, {"smiles": "C=CC(=O)Nc1cc2c(Nc3ccc(F)c(Cl)c3)ncnc2cc1C#CC(C)(C)N1CCN(C)CC1", "Potency": "332 nM (active)"}, {"smiles": "CC(=O)SC[C@@H](C)C(=O)N1CCC[C@H]1C(=O)N[C@@H](Cc1ccccc1)C(=O)O", "viability, % of DMSO": "146%"}, {"smiles": "CC1COC2(CCN(c3nc(=O)c4cc(C(F)(F)F)cc([N+](=O)[O-])c4s3)CC2)O1", "note": "(stereo not given)", "viability, % of DMSO": "115%"}, {"smiles": "COc1ccc2c(c1)CC[C@@H](CN(C)CC(=O)O)[C@H]2c1ccccc1", "Potency": "2090 nM (active)"}, {"smiles": "CC[C@@]1(O)C(=O)OCc2c1cc1n(c2=O)Cc2cc3cc(O)ccc3nc2-1", "Potency": "526 nM (active)"}, {"smiles": "C1=CCOCc2cc(ccc2OCCN2CCCC2)Nc2nccc(n2)-c2cccc(c2)OCC1", "Potency": "7430 nM (active)"}, {"smiles": "OCCCNc1cc(-c2ccnc(Nc3cccc(Cl)c3)n2)ccn1", "Potency": "132 nM (active)"}]}]}
